Screens from PubChem BioAssay.
Sampled rows, rich in hits. Any-hit rate of the full collection: about 8%.
HT1080 IDH1KD tx: kills HT-1080 cells with IDH1 knockdown | Potency, µM (top dose mostly 46.1 µM), inactives show top-dose activity, negative = toxicity, hits mostly cytotoxic | 360,000 compounds, 2% hits | HT-1080 IDH1 knockdown viability, ATP luminescence, 48 h;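 also: 0% = DMSO wells and -100% = cell-free medium wells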
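% activity derives from luminescence (CellTiter-Glo), normalised to DMSO and no-cell wells. HT-1080-IDH1KD cells, 750/well, had 48 h compound exposure at 37 °C.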
KB-V1 MDR tox: KB-V1 MDR subline cytotoxicity; 400,000 compounds, 3.4% hits; AID 1347076; KB-V1 MDR cells viability, CellTiter-Glo, 72 h; Potency, µM (doses to about 46.1 µM), most hits filed as cytotoxic; also: % is scaled to controls: 0 for no effect and ±100 for the full control effect; nearly all actives have a fitted effect of over 60% in size
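Cytotoxicity via CellTiter-Glo luminescence after 72 h compound exposure at 37 degrees C. Cells: drug-selected KB-V1 line, DMEM phenol-red free plus 10% FBS. Compounds tested at multiple concentrations; normalized data fitted to concentration-effect curves.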
HT1080-NT tox: kills 2HG-producing HT-1080-NT fibrosarcoma cells; HT-1080-NT fibrosarcoma viability, CellTiter-Glo ATP luminescence, 48 h; Potency, µM (top dose mostly 46.1 µM), without a hit: at the top dose activity, negative = less viability, most hits filed as cytotoxic; 360,000 compounds, 1.6% hits;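 also: NT is the 2HG producing partner of a matched IDH1 knockdown line; 0% = DMSO-treated cells and -100% = media-only wells without cells; nearly all actives have a fitted effect of over 55% in size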
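Read-out is CellTiter-Glo luminescence after 10 minutes at room temperature, following 48 hours' compound treatment of HT-1080-NT cells (750 cells/well, RPMI, 5% FBS, 37 degrees C).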
KB-3-1 cytotox: kills parental KB-3-1 adenocarcinoma cells; AID 1347075; KB-3-1 viability, CellTiter-Glo ATP luminescence, 72 h; 400,000 compounds, 1.4% hits; Potency, µM (titrated, usually from 46.1 µM), most hits filed as cytotoxic; also: % is scaled to controls: 0 for no effect and ±100 for the full control effect; nearly all actives have a fitted effect of over 60% in size
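Cytotoxicity in the drug-sensitive parental line KB-3-1 was scored as loss of CellTiter-Glo luminescence following 72 h incubation with compound. Values come from curve fitting of normalized concentration-response data.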
SW480 rerep: DNA re-replication induction in SW480 cells. SW480 DNA re-replication, Hoechst DNA content imaging, 48 h. Potency, µM (titrated, usually from 46.1 µM), for the others: at the highest dose re-replication activation, most hits filed as activators. 340,000 compounds, 1.8% hits. AID 624297; also: % of control where 0% means no effect; nearly all actives have a fitted effect of over 55% in size
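Treated cells incubate 48 hr (37 C, 5% CO2), are stained 40 min with Hoechst, and nuclear fluorescence is enumerated; a rise in nuclei with high DNA signal marks re-replication.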
MCF10A rereplic: inducers of DNA re-replication in MCF 10A breast cells; MCF 10A DNA re-replication, Hoechst nuclear intensity, 48 h; Potency, µM (titrated, usually from 46.1 µM), for the others: top-dose activity, positive = re-replication, usual class: activators; 350,000 compounds, 2.9% hits; AID 624296; also: % of control where 0% means no effect; nearly all actives have a fitted effect of over 50% in size
Active calls of the source: *. Calls follow the shape of the dose curve; as a rule, active = well fitted curve in the direction sought with a large enough effect; inconclusive = small, poorly fitted or top-dose-only effect, or another doubt; inactive = no such curve, though single readings can be large; an effect the other way counts as inactive or inconclusive. Potency is read from the fitted curve at half-maximal effect.

How did N#Cc1ccc(-c2csc(NNC(=O)c3ccccc3)n2)cc1 do in these assays?
HT1080 IDH1KD tx: 10.3µM*; KB-V1 MDR tox: inactive; HT1080-NT tox: -4.2%; KB-3-1 cytotox: inactive; SW480 rerep: inconclusive; MCF10A rereplic: -2.5%

Results for O=C1C[C@H]2C=CCc3cccc(c32)CN1Cc1cccc(F)c1 ?
KB-V1 MDR tox: inactive; KB-3-1 cytotox: inactive

Results for COc1ccc(Cn2nnnc2C(c2cccs2)N2CCCCCC2)cc1 (stereo not drawn) ?
HT1080 IDH1KD tx: -18.5%; KB-V1 MDR tox: 16.4µM*; HT1080-NT tox: -18.0%; KB-3-1 cytotox: inconclusive; SW480 rerep: 18.9%; MCF10A rereplic: 5.4%

Results for O=C(/C=C/c1ccccc1)N1CCN(c2c(Cl)cccc2[N+](=O)[O-])CC1 ?
HT1080 IDH1KD tx: -9.1%; KB-V1 MDR tox: inactive; HT1080-NT tox: -5.7%; KB-3-1 cytotox: inactive; SW480 rerep: 25.8%; MCF10A rereplic: 25.9µM*

How did COc1ccc(CNCc2ccccc2)cc1COc1ccc(NC(C)=O)cc1 do in these assays?
HT1080 IDH1KD tx: 2.0%; HT1080-NT tox: -3.3%

What do the screens show for `Cc1cccn2c(=O)c3cc(C(=O)NCc4ccco4)c(=N)n(CCc4ccccc4)c3nc12`?
HT1080 IDH1KD tx: -6.8%; KB-V1 MDR tox: inconclusive; HT1080-NT tox: -22.3%; KB-3-1 cytotox: inactive; SW480 rerep: 18.4µM*; MCF10A rereplic: 2.91µM*

Results for CCn1c(COc2cccc(OC)c2)nnc1SCC(=O)Nc1cc(OC)ccc1OC ?
HT1080 IDH1KD tx: 4.2%; KB-V1 MDR tox: inconclusive; HT1080-NT tox: 2.6%; KB-3-1 cytotox: inactive; SW480 rerep: -6.7%; MCF10A rereplic: 4.5%

What do the screens show for `COc1ccc(-c2c(-c3ccc(OC)c(C)c3O)n[nH]c2C)cc1`?
HT1080 IDH1KD tx: 18.4µM*; KB-V1 MDR tox: inactive; HT1080-NT tox: inconclusive; KB-3-1 cytotox: inactive; SW480 rerep: 2.9%; MCF10A rereplic: inconclusive

Results for Nc1c(-c2nc(-c3cccs3)no2)nnn1-c1cccc(Cl)c1 ?
KB-V1 MDR tox: inconclusive; KB-3-1 cytotox: inactive

How did COc1ccccc1-c1c(-c2ccc(O)cc2O)n[nH]c1C(F)(F)F do in these assays?
HT1080 IDH1KD tx: -20.0%; KB-V1 MDR tox: inactive; HT1080-NT tox: -5.2%; KB-3-1 cytotox: inactive; SW480 rerep: -2.8%; MCF10A rereplic: -2.5%

How did CCOC(=O)c1ccc(NC(=O)C2(c3ccccc3)CCCC2)cc1 do in these assays?
HT1080 IDH1KD tx: 0.6%; KB-V1 MDR tox: 14.6µM*; HT1080-NT tox: 4.3%; KB-3-1 cytotox: inactive; SW480 rerep: -7.4%; MCF10A rereplic: 25.5%

How did COc1ccccc1NC(=O)C1=C(C)Nc2ncnn2C1c1cccn1C (stereo not drawn) do in these assays?
KB-V1 MDR tox: inactive; KB-3-1 cytotox: inactive

What do the screens show for `C=Cc1ccc(Cn2c(SCC(=O)N3CCN(c4ccc(F)cc4)CC3)nc3ccccc32)cc1`?
KB-V1 MDR tox: inactive; KB-3-1 cytotox: inactive

Results for Cc1cccc(Nc2nnc(SC/C(O)=C(\C#N)c3nc4ccccc4[nH]3)s2)c1C ?
HT1080 IDH1KD tx: 11.3%; KB-V1 MDR tox: inactive; HT1080-NT tox: 8.5%; KB-3-1 cytotox: inactive; SW480 rerep: inconclusive; MCF10A rereplic: 13µM*

Results for COc1cccc(CNC(=O)Nc2cc(C(=O)NCc3cccc(F)c3)ccc2N2CCCC2)c1 ?
KB-V1 MDR tox: inactive; KB-3-1 cytotox: inconclusive

What do the screens show for `Cc1ccc(NC(=O)CNCc2ccc(Cl)cc2Cl)cc1S(=O)(=O)N(C)C`?
HT1080 IDH1KD tx: -10.1%; KB-V1 MDR tox: 13µM*; HT1080-NT tox: -8.4%; KB-3-1 cytotox: inconclusive; SW480 rerep: 5.1%; MCF10A rereplic: 23.2%

How did CC1=NN(C(=O)c2c(Br)cnn2C)C(O)(C(F)(F)F)C1 (stereo not drawn) do in these assays?
HT1080 IDH1KD tx: 14.3%; KB-V1 MDR tox: inactive; HT1080-NT tox: 4.3%; KB-3-1 cytotox: inactive; SW480 rerep: -3.2%; MCF10A rereplic: -10.5%
